Rows were chosen to be rich in hits. Some 9.4% of all compounds tested hit in one or more screens of this group.
Pf growth 48h: P. falciparum growth inhibition at 48 hours (one generation). P. falciparum luciferase growth in erythrocytes, 48 h. Potency, µM (titrated, usually from 28.7 µM), for the others: at the highest dose activity change, negative = inhibition, actives largely listed as inhibitors. actives 5.9% (n = 310,000); note: % is set by controls: 0 for no effect and ±100 for the full control effect
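First compound was added to culture medium, then infected red cells at 0.1% parasitemia and 2% hematocrit (final). After incubation at 37 C under 5% CO2, luciferase detection reagent was dispensed and light output recorded.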
AMA1-RON2 inh: disrupts binding of P. falciparum AMA1 to RON2. Potency, µM (highest dose often 58.2 µM), without a hit: at the highest dose activity change, negative = inhibition, hits mostly inhibitors. actives 0.2% (n = 360,000). AlphaScreen AMA1-biotinylated RON2 peptide binding;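 note: 0% = vehicle wells and -100% = peptide control; nearly all actives have a fitted effect of over 45% in size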
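AMA1 (3D7) with his tag at 25 nM final met compounds first, then biotinylated RON2 peptide at 25 nM; detection used donor plus acceptor beads, 10 µg/mL apiece, read by AlphaScreen after 30 min at room temperature.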
SARS PLP yeast: SARS-CoV PLP inhibition in yeast. S. cerevisiae expressing SARS-CoV PLpro, growth rescue. Potency, µM (series often up to 32.9 µM), for the others: at the top dose activity, positive = growth rescue, usual class: activators. actives 0.19% (n = 330,000); calls by dose curve; note: 0% is about no effect; nearly all actives have a fitted effect of over 55% in size
Pf growth 96h: P. falciparum growth inhibition at 96 hours. actives 6.9% (n = 320,000). Potency, µM (series often up to 28.7 µM), for inactives: top-dose activity change, negative = inhibition, hits mostly inhibitors. P. falciparum luciferase reporter growth, 96 h; note: % is set by controls: 0 for no effect and ±100 for the full control effect
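Cell-based qHTS: luciferase-tagged P. falciparum in erythrocytes (2% hematocrit, 0.05% parasitemia final) incubated with compounds for 96 hours, 37 C, 5% CO2; luciferase detection reagent then added and luminescence measured.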
An asterisk follows results filed as active; ? = inconclusive; nt = no result shown. Unless noted, calls come from the whole dose curve; as a rule, active = well fitted curve in the direction sought with a large enough effect; inconclusive = small, poorly fitted or top-dose-only effect, or another doubt; inactive = no such curve, though single readings can be large; an effect the other way counts as inactive or inconclusive. Potency is the fitted concentration of half-maximal effect.

SMILES | Pf growth 48h | AMA1-RON2 inh | SARS PLP yeast | Pf growth 96h
CCn1cc(CN2CCC(n3nccc3NC(=O)C3CCCC3)CC2)c(C)n1 | 62.7% | -3.0% | -2.5% | 38.2%
Cc1ccc(OCCN2CCN(C(=O)CCC(=O)Nc3nnc(CC(C)C)s3)CC2)cc1 | 11.7µM* | -6.9% | 0.8% | 0.329µM*
NC(=O)c1ncc(C(F)(F)F)cc1Oc1cccc(C(F)(F)F)c1 | nt | 4.4% | -6.6% | ?
O=C(NCc1ccc2c(c1)OCO2)c1ccc2c(c1)C(=O)N(Cc1cccnc1)C2=O | 10.2% | -0.5% | ? | ?
C=CCN(c1ccccc1)S(=O)(=O)c1cccc(C(=O)NCC(c2cccs2)N2CCOCC2)c1 (configuration not stated) | 10.4µM* | 40.6% | 1.8% | ?
CCOC(=O)c1ccc(N2CCCCC2)c(NS(=O)(=O)c2cccc(C(F)(F)F)c2)c1 | 10.4µM* | -7.8% | -3.0% | 9.28µM*
CCOC(=O)C1(CC2CCCCO2)CCN(Cc2nc3ccccc3nc2C)CC1 (configuration not stated) | ? | 13.6% | -0.1% | 11.7µM*
N#Cc1c(-c2cccnc2)c2c([nH]c1=S)CCCC2 | ? | 11.7% | 14.8% | 118.6%
Cc1ccc2c(COn3nnc4ccc(S(=O)(=O)N(C)C)cc43)cc(=O)oc2c1C | 4.5% | nt | 0.0% | 10.4µM*
COc1cc(/C=C2/N=C(c3ccccc3F)OC2=O)cc(Cl)c1OS(C)(=O)=O | -4.0% | -8.9% | 1.7% | 105.0%
Cc1nn(-c2ccccc2)c2c1C(c1ccc(O)c(O)c1)N1C(=N2)C(Nc2ccccc2)=Nc2ccccc21 (configuration not stated) | 10.4µM* | -1.8% | -10.6% | 10.4µM*
CCC(C)Oc1cccc(C(=O)Nc2ccccc2N2CCOCC2)c1 (configuration not stated) | 10.4µM* | -4.7% | -29.2% | 2.1%
CC(NC(=O)c1ccc(CS(C)(=O)=O)cc1)C1CC2CCC1C2 (configuration not stated) | -8.2% | -8.5% | -3.1% | -5.9%
CN1C=CC(=CC=C2C=CC(=O)C=C2)C=C1 | 4.65µM* | -4.4% | -0.8% | 1.85µM*
O=C(c1ccc2c(=O)n3c(nc2c1)CCC3)N1CCN(S(=O)(=O)c2cccc(F)c2)CC1 | 11.7µM* | 5.6% | 1.4% | ?
C=CCNC(=S)Nc1ccc(N2CCOCC2)c(S(=O)(=O)Nc2ccccc2Cl)c1 | -20.3% | 6.0% | 3.6% | -17.1%
Cc1ccccc1Cc1ccc(Cl)nn1 | 10.4µM* | 9.4% | -2.8% | -10.0%
CC(=O)Nc1ccc(S(=O)(=O)N2CCSC2C(=O)O)cc1 (configuration not stated) | nt | 2.6% | 5.4% | 11.7µM*
C=Cn1cc[n+](CC(=O)c2ccc(Cl)cc2)c1 | ? | -2.9% | -5.4% | ?
COc1cc(/C=C/C(=O)Nc2ccc3[nH]c(=O)[nH]c3c2)cc(OC)c1OC | 10.4µM* | 12.4% | 1.3% | -10.4%
Cc1cc(C)c(C)c(OCC(=O)N2CCOCC2)c1 | nt | 12.5% | -0.3% | 13.1µM*
Cc1nc2sc(C(c3cccs3)N3CC(C)CC(C)C3)c(O)n2n1 (configuration not stated) | 6.57µM* | 23.3% | 1.6% | ?
CC(NC(=O)c1ccco1)C(c1cccs1)N1CCN(c2ccc(F)cc2)CC1 (configuration not stated) | 7.38µM* | -6.8% | -21.1% | nt
Cc1ccc(-c2cc(C(=O)Nc3ccncc3)c3ccccc3n2)cc1 | 1.65µM* | 0.1% | -0.8% | 1.47µM*
CC1CCN(S(=O)(=O)c2ccc3c(c2)c(=O)c(C(=O)NC2CCCC2)cn3C)CC1 | 35.5% | 12.6% | -2.1% | ?
SMILES | Pf growth 48h | AMA1-RON2 inh | SARS PLP yeast | Pf growth 96h
Cn1c(=O)c2c(nc(SCC(=O)N3CCc4ccccc4C3)n2C)n(C)c1=O | -0.3% | -2.4% | 8.5% | 10.4µM*
COc1ccc(-n2c(=O)c3c4c(sc3n(CC(=O)NCC3CCCO3)c2=O)CN(C(C)=O)CC4)cc1OC (configuration not stated) | nt | -8.3% | nt | nt
COc1cccc(-c2cc(NC=O)c3ncc(-c4cccc(C(=O)NCCN(C)C)c4)n3c2)c1 | nt | 3.6% | nt | nt
Nc1c([N+](=O)[O-])c(=O)sc2ccccc12 | 23.0% | -1.1% | 2.1% | -3.5%
O=C(COC(=O)CC1CC2CCC1C2)NCc1ccc(F)cc1 (configuration not stated) | nt | -21.3% | -10.6% | nt
COC1=C(c2ccccc2)C(=O)c2ccccc2C1=O | 1.47µM* | -28.6% | -80.3% | 1.17µM*
COc1ccc(-c2csc3nc(-c4cccnc4)nc(Cl)c23)cc1OC | 11.7µM* | 13.1% | -20.0% | 6.57µM*
COc1ccc(-n2c(Cc3cccn3C)nnc2SCC(=O)Nc2cc(Cl)ccc2OC)cc1 | 10.4µM* | -18.0% | 8.8% | ?
COc1cc(OC)cc(C(=O)NNC(=O)c2ccccn2)c1 | 9.28µM* | 115.1% | 22.3% | ?
Cn1c(=O)c2c(SCC(N)=O)nc(CC(C)(C)C)nc2n(C)c1=O | -16.6% | 0.0% | -6.3% | 0.0%
CCOC(=O)NC(c1ccccc1)C1CCCCC1=O (configuration not stated) | -4.5% | -15.8% | 1.7% | nt
Cc1ccc(Cn2c(SCCN3CCCCC3)nc3c2c(=O)[nH]c(=O)n3C)cc1 | -14.0% | -4.3% | 7.8% | 3.7µM*
Cn1cc(CCCC(=O)NCc2ccc(F)cc2)c2ccccc21 | ? | -12.2% | -3.0% | 2.08µM*
COCCn1c(SCC(=O)N2CCCCCC2)nc2c([nH]c3ccccc32)c1=O | ? | 4.8% | 0.0% | ?
O=C(Cn1nc(-c2ccco2)ccc1=O)Nc1cc(Cl)ccc1Cl | ? | 29.7% | 1.9% | 0.7%
C=CCn1c(-c2ccccc2)c[nH]c1=S | 82.3% | 28.5% | 8.3% | ?
Cc1ccc(S(=O)(=O)Nc2cc(C(F)(F)F)ccc2N2CCOCC2)cc1C | 3.29µM* | -9.6% | 1.1% | ?
CN(CC(=O)NC(=O)NCc1ccco1)CC(=O)Nc1ccccc1Cl | 14.6% | 101.7% | -0.2% | 2.1%
Cc1nnc2ccc(-c3cccc(NS(C)(=O)=O)c3)nn12 | -1.1% | 0.5% | 3.7% | 9.9%
COc1cc(/C=C/C(=O)Nc2nc3ccc(S(=O)(=O)NC(C)C)cc3s2)cc(OC)c1OC | 16.5% | -10.8% | -18.0% | ?
COc1ccc(C=C2SC(=S)N(CCCN3CCOCC3)C2=O)c(OC)c1 | nt | -5.8% | nt | nt
CCOC(=O)C1=C(CC)NC2=C(C(=O)CCC2)C1c1ccc(OC)c(OC)c1 (configuration not stated) | 7.38µM* | -11.9% | -1.0% | nt
O=C(O)CCC/C=C\C[C@@H]1[C@@H](/C=C/[C@@H](O)COc2cccc(Cl)c2)[C@H](O)C[C@@H]1O | -19.3% | -4.0% | 5.5% | ?
COc1ccc(CCNC(=O)C2c3ccccc3C(=O)N2CCC(C)C)cc1OC (configuration not stated) | -11.7% | 7.1% | 1.2% | 8.28µM*
O=C(CCc1nnc(CCCCc2ccccc2)o1)N1CCN(CCO)CC1 | 9.2% | -16.7% | 1.1% | 7.0%
CCN1CCN(C(=O)c2cc(S(=O)(=O)N3CCCCC3)ccc2Cl)CC1 | 40.0% | -12.2% | -1.9% | 10.4µM*
Cc1ccc(NC(=S)N/N=C2\CC3CC=CC23)c(C)c1 (configuration not stated) | -1.6% | 92.6% | 2.1% | ?
CCCC[C@@]1(C2CCCC2)Cc2cc(OCC(=O)O)c(Cl)c(Cl)c2C1=O | ? | 14.5% | nt | -19.8%
